# Measurements: article PMC7862700, “An all-to-all approach to the identification of sequence-specific readers for epigenetic DNA modifications on cytosine”
# How the values were obtained:
# Assay in all cases: DAPPL (digital affinity profiling via proximity ligation, sequencing); 10 mM Tris-HCl pH 7.5, 50 mM NaCl, 1 mM DTT, 4% glycerol, room temperature, 30 min; GST-TFs on glutathione beads, 16-mer random dsDNA library, 0.1% formaldehyde crosslink after washing; high values mean tight binding
# FEV = molecular target: T1, FEV (Homo sapiens, UniProt Q99581 1-238); conditions: protein: recombinant; tags: N-terminal GST; dsDNA, one strand shown
# T1 sequence: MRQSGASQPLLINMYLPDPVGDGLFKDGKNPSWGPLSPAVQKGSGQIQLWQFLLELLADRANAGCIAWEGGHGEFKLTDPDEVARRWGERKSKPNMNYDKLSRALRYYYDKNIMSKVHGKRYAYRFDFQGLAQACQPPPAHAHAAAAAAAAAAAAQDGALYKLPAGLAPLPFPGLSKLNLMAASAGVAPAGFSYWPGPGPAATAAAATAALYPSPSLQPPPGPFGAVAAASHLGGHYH
# How it was run: (§1)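 Beads coated with glutathione captured GST-fused human transcription factors that had been expressed in yeast, and the factors were then given DNA barcodes and pooled with a tag-only sample. The pools were incubated with 200 nmole of a random double-stranded 16-mer DNA library in Tris/NaCl/DTT/glycerol buffer for 30 min at room temperature, washed, crosslinked with 0.1% formaldehyde and proximity-ligated with BsaI/T4 ligase at 37 °C for 1 h. PCR amplification and Illumina NextSeq500 sequencing came last. Binding signal is each hexamer's read frequency for a factor divided by its frequency for the tag-only sample.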
# ETV5 = ETV5 (Homo sapiens, UniProt P41161 1-510); conditions: protein: recombinant; tags: N-terminal GST; dsDNA, one strand shown
# Chain of ETV5 (P41161 whole entry): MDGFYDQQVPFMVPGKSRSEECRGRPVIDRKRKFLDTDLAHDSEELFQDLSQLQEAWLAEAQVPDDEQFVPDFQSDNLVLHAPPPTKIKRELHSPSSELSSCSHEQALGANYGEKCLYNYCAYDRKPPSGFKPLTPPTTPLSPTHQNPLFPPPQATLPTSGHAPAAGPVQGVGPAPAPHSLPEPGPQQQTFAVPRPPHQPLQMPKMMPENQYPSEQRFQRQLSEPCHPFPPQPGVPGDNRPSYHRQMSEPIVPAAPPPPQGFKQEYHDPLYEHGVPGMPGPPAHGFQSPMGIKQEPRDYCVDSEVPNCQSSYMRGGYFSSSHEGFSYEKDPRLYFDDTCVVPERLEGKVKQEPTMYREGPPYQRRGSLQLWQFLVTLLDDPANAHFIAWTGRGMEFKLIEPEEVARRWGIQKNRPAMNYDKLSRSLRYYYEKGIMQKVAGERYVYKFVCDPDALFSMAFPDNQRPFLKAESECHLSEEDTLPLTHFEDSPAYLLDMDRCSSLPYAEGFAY
# How it was run: as §1
# HSF1 = HSF1 (Homo sapiens, UniProt Q00613 1-529); conditions: protein: recombinant; tags: N-terminal GST; chain copies: 3; dsDNA, one strand shown
# Chain of HSF1 (Q00613 whole entry): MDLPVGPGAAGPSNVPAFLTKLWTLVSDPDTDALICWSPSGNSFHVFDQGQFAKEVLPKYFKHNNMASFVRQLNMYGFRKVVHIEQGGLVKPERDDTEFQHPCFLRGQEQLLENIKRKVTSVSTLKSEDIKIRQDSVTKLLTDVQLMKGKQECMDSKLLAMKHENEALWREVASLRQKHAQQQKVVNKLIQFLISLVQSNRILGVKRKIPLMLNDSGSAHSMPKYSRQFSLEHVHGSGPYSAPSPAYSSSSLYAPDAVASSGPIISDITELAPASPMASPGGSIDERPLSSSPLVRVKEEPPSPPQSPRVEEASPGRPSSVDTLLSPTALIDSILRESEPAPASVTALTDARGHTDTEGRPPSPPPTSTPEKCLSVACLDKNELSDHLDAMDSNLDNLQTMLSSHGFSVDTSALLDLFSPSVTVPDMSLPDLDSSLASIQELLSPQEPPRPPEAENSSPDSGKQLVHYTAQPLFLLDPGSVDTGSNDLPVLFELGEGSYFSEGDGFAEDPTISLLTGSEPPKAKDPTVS
# How it was run: as §1
# SPIC = molecular target: T2, SPIC (Homo sapiens, UniProt Q8N5J4 1-248); conditions: protein: recombinant; tags: N-terminal GST; dsDNA, one strand shown
# T2 sequence: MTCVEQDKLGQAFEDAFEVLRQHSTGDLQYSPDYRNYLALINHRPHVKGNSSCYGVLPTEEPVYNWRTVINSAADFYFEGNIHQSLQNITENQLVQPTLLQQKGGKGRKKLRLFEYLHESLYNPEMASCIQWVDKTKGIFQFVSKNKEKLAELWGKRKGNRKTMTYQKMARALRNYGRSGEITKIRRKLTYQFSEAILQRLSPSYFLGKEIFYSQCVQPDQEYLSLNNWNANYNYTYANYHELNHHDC
# How it was run: as §1
# ELF4 = ELF4 (Homo sapiens, UniProt Q99607 1-663); conditions: protein: recombinant; tags: N-terminal GST; dsDNA, one strand shown
# Chain of ELF4 (Q99607 whole entry): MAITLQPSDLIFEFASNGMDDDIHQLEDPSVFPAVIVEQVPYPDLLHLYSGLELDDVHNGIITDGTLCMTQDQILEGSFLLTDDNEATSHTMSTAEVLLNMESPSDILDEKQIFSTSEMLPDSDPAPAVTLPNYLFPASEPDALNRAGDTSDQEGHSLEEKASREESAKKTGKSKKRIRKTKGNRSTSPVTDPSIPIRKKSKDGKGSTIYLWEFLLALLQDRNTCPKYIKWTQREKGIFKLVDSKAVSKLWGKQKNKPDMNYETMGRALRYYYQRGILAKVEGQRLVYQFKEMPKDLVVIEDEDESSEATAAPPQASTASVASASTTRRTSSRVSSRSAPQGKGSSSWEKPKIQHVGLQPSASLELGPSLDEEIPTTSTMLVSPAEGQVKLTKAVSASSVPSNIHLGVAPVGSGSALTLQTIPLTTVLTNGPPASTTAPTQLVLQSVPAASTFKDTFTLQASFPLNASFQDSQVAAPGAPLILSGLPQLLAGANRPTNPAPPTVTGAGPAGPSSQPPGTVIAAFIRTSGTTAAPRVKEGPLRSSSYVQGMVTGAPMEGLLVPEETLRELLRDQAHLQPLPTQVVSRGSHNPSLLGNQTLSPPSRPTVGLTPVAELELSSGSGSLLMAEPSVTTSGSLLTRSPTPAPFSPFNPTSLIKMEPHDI
# How it was run: as §1
# ELK4 = molecular target: T3, ELK4 (Homo sapiens, UniProt P28324-2 1-405); conditions: protein: recombinant; tags: N-terminal GST; dsDNA, one strand shown
# T3 sequence: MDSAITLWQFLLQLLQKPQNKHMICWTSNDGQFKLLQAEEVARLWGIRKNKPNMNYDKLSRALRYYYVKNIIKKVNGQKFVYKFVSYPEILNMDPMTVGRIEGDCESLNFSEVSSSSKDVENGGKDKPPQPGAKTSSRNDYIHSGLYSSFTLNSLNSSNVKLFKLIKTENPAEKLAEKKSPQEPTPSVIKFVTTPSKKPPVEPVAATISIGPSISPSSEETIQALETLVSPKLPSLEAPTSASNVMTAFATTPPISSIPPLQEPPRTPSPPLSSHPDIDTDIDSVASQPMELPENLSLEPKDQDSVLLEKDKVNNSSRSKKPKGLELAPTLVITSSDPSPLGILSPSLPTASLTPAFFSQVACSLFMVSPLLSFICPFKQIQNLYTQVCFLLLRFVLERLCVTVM
# How it was run: as §1
# ETV2 = molecular target: T4, ETV2 (Homo sapiens, UniProt O00321 1-342); conditions: protein: recombinant; tags: N-terminal GST; dsDNA, one strand shown
# T4 sequence: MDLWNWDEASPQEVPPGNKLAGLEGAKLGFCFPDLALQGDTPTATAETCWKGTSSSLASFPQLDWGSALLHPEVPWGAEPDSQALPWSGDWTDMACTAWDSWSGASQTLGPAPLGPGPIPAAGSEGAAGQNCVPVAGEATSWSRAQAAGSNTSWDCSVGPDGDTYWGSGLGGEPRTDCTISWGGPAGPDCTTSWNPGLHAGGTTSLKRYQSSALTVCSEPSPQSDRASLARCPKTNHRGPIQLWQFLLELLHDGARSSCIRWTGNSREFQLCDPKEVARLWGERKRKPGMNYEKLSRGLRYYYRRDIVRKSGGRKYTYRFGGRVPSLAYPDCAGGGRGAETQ
# How it was run: as §1
# ELF3 = molecular target: T5, ELF3 (Homo sapiens, UniProt P78545 1-371); conditions: protein: recombinant; tags: N-terminal GST; dsDNA, one strand shown
# T5 sequence: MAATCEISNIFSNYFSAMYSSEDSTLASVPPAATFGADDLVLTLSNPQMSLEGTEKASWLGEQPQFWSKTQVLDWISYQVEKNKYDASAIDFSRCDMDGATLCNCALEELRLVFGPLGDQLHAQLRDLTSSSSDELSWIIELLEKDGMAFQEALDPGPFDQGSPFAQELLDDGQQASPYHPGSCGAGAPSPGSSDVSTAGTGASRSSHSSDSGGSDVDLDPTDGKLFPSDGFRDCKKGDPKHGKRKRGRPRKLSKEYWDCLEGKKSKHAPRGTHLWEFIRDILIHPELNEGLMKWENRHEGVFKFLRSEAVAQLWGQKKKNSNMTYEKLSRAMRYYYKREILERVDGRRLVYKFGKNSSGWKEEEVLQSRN
# How it was run: as §1
# CRX = CRX (Homo sapiens, UniProt O43186 1-299); conditions: protein: recombinant; tags: N-terminal GST; dsDNA, one strand shown
# Chain of CRX (O43186 whole entry): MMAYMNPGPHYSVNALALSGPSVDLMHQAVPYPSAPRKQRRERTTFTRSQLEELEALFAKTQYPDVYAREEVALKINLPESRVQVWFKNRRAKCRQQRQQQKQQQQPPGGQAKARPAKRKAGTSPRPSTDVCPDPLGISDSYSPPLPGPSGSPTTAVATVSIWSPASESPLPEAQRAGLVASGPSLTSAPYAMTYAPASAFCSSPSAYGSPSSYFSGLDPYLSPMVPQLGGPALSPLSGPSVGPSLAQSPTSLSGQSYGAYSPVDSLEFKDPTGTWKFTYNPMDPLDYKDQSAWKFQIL
# How it was run: as §1
# ETV1 = ETV1 (Homo sapiens, UniProt P50549 1-477); conditions: protein: recombinant; tags: N-terminal GST; dsDNA, one strand shown
# Chain of ETV1 (P50549 whole entry): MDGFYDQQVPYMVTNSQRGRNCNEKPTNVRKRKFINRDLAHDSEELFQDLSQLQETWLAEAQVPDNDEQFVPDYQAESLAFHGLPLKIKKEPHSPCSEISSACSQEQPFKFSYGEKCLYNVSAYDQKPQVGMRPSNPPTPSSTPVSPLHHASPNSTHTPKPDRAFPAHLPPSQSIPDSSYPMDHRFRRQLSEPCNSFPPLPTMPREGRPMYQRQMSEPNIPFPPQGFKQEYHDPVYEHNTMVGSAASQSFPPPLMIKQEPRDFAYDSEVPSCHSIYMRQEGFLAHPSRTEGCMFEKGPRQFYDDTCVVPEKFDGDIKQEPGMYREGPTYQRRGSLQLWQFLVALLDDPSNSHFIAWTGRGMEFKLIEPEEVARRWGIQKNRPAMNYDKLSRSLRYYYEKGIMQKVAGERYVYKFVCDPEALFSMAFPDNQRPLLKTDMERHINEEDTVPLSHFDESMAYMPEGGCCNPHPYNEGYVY
# How it was run: as §1
sequence,measurement,setting,value
ATCTTC,binding signal,FEV,"1.39 fold enrichment (6-mer frequency, TF over GST control)"
same,binding signal,ETV5,"1.6 fold enrichment (6-mer frequency, TF over GST control)"
same,binding signal,HSF1,"2.15 fold enrichment (6-mer frequency, TF over GST control)"
same,binding signal,SPIC,"1.49 fold enrichment (6-mer frequency, TF over GST control)"
same,binding signal,ELF4,"1.31 fold enrichment (6-mer frequency, TF over GST control)"
same,binding signal,ELK4,"1.56 fold enrichment (6-mer frequency, TF over GST control)"
same,binding signal,ETV2,"1.75 fold enrichment (6-mer frequency, TF over GST control)"
same,binding signal,ELF3,"1.69 fold enrichment (6-mer frequency, TF over GST control)"
same,binding signal,CRX,"1.98 fold enrichment (6-mer frequency, TF over GST control)"
same,binding signal,ETV1,"1.63 fold enrichment (6-mer frequency, TF over GST control)"
